hcDAF-12 act – activators of H. contortus DAF-12 nuclear receptor | HEK293 hcDAF-12 lit1-tk-luc reporter, luminescence; 0% DMSO, 100% Δ7-dafachronic acid | activation, % at 6.8 µM | hit rate 1.4% among 370,000;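 active = activation above the mean of all tested compounds plus 3 SD, cut at about 5.5% in these data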;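 note: 100% = response to 3 µM Δ7-dafachronic acid high control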
DAX1 inh-1 – blocks DAX1 repression of SF-1 activated StAR promoter; HEK293T StAR-luciferase reporter, SF-1/DAX-1 repression relief; hit rate 1.1% among 370,000; inhibition, % at 6.8 µM;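 active = inhibition above the mean over all tested compounds plus 3 SD, cut at about 3.6% in these data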;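 note: 0% = DAX-1 cells with DMSO and 100% = cells lacking DAX-1 with DMSO; higher inhibition means more luminescence from relief of DAX-1 repression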
ssDAF12 agonist – activates DAF-12 receptor from parasite S. stercoralis; HEK293 ssDAF-12/GRIP1 lit1-tk-luc reporter, luminescence; % of 3 µM dafachronic acid response; activation, % at 6.8 µM; hit rate 1% among 370,000; AID 652126;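 active = activation above the mean over all tested compounds plus 3 SD, cut at about 0.9% in these data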;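 note: 0% = DMSO-only wells and 100% = 3 µM delta7-dafachronic acid wells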
hgDAF12 agonist – activates the H. glycines DAF-12 receptor ligand-binding domain; activation, % at 6.8 µM; hit rate 1.8% among 370,000; HEK293 GAL4-hgDAF12 UAS-luciferase reporter, agonist luminescence; normalized to butyrate control;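 active = activation above a cutoff set at the mean of all screened compounds plus 3 SD, cut at about 10% in these data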;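 note: 0% = DMSO wells and 100% = sodium butyrate wells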
DAX1 inh-2 – inhibitors of human orphan nuclear receptor DAX1 (NR0B1) | HEK293 Gal4-DAX1 luciferase reporter, luminescence | inhibition, % at 6.75 µM | hit rate 0.99% among 340,000 | AID 504766;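 active = inhibition above the mean over all tested compounds plus 3 SD, cut at about 4.2% in these data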;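 note: 0% = DAX1-transfected cells with DMSO and 100% = empty-vector control cells with DMSO; inhibition shows as a rise in luminescence from relieved DAX1 repression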
hgDAF12 ag – confirmation of H. glycines DAF-12 agonists | shares compounds with hgDAF12 agonist | HEK293 GAL4-hgDAF12 luciferase reporter, agonist mode; percent of butyrate response | activation, % at 6.8 µM | hit rate 80% among 3,300;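 active = mean activation over triplicate wells above the hit cutoff derived from the earlier primary screen, cut at about 11% in these data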;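 note: 0% = DMSO low control and 100% = 2 mM sodium butyrate high control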
LXR ag 2 – LXR-beta agonism as DAF-12 counter-screen. HEK293 Gal4-LXR luciferase reporter, 24 h. 3,300 tested, under 10 active. shares compounds with hgDAF12 agonist. activation, % at 6.8 µM;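 active = mean activation of the triplicate above a set limit carried over from the primary screen, none filed active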
Target sequence (P55055 whole entry, looked up, the tested form may be a part): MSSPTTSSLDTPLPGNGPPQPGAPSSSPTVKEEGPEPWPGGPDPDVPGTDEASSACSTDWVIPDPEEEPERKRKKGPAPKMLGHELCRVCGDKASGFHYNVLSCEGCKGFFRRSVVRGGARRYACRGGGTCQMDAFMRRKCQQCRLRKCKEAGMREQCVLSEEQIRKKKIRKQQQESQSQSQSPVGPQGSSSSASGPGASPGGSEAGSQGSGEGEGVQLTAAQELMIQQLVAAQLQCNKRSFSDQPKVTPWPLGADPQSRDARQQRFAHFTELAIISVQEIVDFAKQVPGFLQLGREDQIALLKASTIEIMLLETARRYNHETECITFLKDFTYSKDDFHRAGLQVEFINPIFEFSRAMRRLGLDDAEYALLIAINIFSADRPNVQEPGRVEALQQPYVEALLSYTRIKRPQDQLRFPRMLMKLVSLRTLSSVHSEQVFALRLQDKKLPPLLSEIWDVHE
An asterisk follows results filed as active; . = no result shown. A selection: hits, their analogues and other compounds. The true share with any hit is near 4.1%.

SMILES	hcDAF-12 act	DAX1 inh-1	ssDAF12 agonist	hgDAF12 agonist	DAX1 inh-2	hgDAF12 ag	LXR ag 2
N#CC1(P(=O)(c2ccccc2)c2ccccc2)CCCC1	-0.8	-0.4	-0.8	2.1	-0.2	.	.
N/C(=N\OC(=O)C1CCCCC1)c1ccncc1	0.6	1.0	-0.9	1.3	0.0	.	.
CCOC(=O)[C@]12CCCCC/C=C\1N(Cc1ccc(OC)cc1)C(=O)[C@H]2CC(=O)NCCCCc1ccccc1	-2.9	-0.2	-1.6	2.1	.	.	.
O=C(Nc1c(-c2ccccc2)nc2ncccn12)c1ccc(F)cc1	1.4	-1.1	-0.8	0.8	.	.	.
Cc1cccc(NC(=O)c2cc3ccccc3o2)c1	6.4*	3.6	1.1*	19.6*	2.9	18.8*	0.8
C=CCN1[C@@H](CC(C)C)COc2cc(N3CCSCC3)ccc2S1(=O)=O	2.9	-0.7	-1.3	-2.1	.	.	.
Cc1ccc(N2CC(O)(c3cccs3)[N+]3=C2CCCC3)cc1 (stereo unspecified)	-0.9	0.2	-1.8	2.1	0.2	.	.
COc1ccc(-c2nc3cc([N+](=O)[O-])ccc3o2)cc1	2.4	2.2	-0.4	13.9*	6.2*	16.6*	0.8
CC(C)c1cc(C(=O)Nc2cc(Cl)ccc2O)no1	1.8	3.2	-0.5	8.9	2.2	.	.
CC12CCC(C(=O)Nc3nc4ccccc4s3)(OC1=O)C2(C)C (stereo unspecified)	3.0	1.0	0.3	13.3*	-0.4	4.8	0.1
COc1cccc(-c2nnc3n2N=C(c2ccc(Cl)cc2)CS3)c1	-2.0	-0.3	-1.4	-2.0	.	.	.
COc1ccc(N2C(=O)C3CCCN3C2c2ccc(C)cc2)cc1 (stereo unspecified)	-0.4	0.6	-0.8	2.8	3.2	.	.
Cc1ccc2nc(-c3ccc(NC(=O)CN4C(=O)NC(C)(c5ccc(OC(F)F)cc5)C4=O)cc3)sc2c1 (stereo unspecified)	5.8*	2.5	-0.3	15.3*	-1.4	14.4*	0.6
Nc1ccc2ccc(NS(=O)(=O)N3CCCCC3)cc2c1	-2.5	-2.8	-0.7	-3.0	.	.	.
O=C(Nc1cccc(Cl)c1)Nc1nnc([C@@H]2C[C@H](O)[C@@H](CO)O2)s1	1.8	2.5	-0.5	16.0*	.	9.9	0.2
C/C(CC(=O)Nc1ccc(Cl)cc1C(F)(F)F)=N\NC(=O)c1ccccn1	3.7	2.3	-0.1	15.4*	-0.1	6.5	0.2
CNc1nc(-c2ccc3c(c2)CCN3C(=O)c2ccccc2F)cs1	5.0	3.9*	-0.1	23.4*	1.3	18.0*	0.7
CC(C)C[C@H](NC1(C(=O)NC2CCCCC2)CCCCC1)C(=O)NCCc1c[nH]c2ccccc12	2.9	.	-0.8	-5.0	.	.	.
O=c1[nH]cnc2cc(-c3ccccc3)sc12	1.2	1.5	-0.8	13.4*	0.1	11.5*	0.5
O=S1(=O)c2c(cccc2N2CCC[C@@H]2CO)O[C@@H]2CCN1C2	1.5	-0.1	-0.2	-0.4	.	.	.
Cc1ccc(-c2nc3ccc(C)cn3c2Cc2cccc(F)c2)cc1	3.5	3.6*	0.0	14.7*	.	5.1	0.2
COCCNC(=O)c1noc2c1CCc1cc(OC)ccc1-2	1.7	2.3	0.6	14.0*	1.0	11.6*	0.5
O=C(c1cnn(-c2cccc(F)c2)c1)c1ccccc1O	3.4	2.2	0.6	15.3*	5.0*	16.1*	0.7
Cc1ccc(-n2ncc3ccccc3c2=O)cc1Cl	5.2	2.5	0.6	18.6*	4.7*	15.1*	0.6
C[C@H]1Cn2cnc(C(=O)N(C)Cc3ccccc3)c2C(=O)N1	1.2	0.2	0.1	29.5*	.	-0.5	0.0
O=C(c1ccco1)N1CCN(c2ncccn2)CC1	-0.5	1.5	-1.3	7.1	1.1	.	.
CCC(=O)Nc1nc2cc(OC)ccc2s1	-0.2	1.1	-1.4	9.2	3.6	.	.
CC(C)(C)NC(=O)C(c1cccnc1)N(C(=O)c1ccc(Cl)nc1)C1CCCC1 (stereo unspecified)	-1.2	0.0	-1.0	0.3	-0.3	.	.
COc1cccc(-c2nnc3sc(-c4ccc(Br)o4)nn23)c1	1.8	0.7	-0.5	2.8	.	.	.

Screening data from PubChem BioAssay.
